Cav3 T inh: human Cav3.2 channel inhibition, primary screen | O95180 | Cav3.2-expressing cells, Fluo-4 calcium fluorescence FDSS; stronger effect = lower value | B-score at 10 µM | actives 4% (n = 100,000);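 active = single-dose well whose peak fluorescence ratio is a statistical outlier from its plate by either plate-standardised score or position-corrected B-score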
Smad3 inh: blocks human Smad3 binding to FoxH1 peptide | P84022 | TR-FRET Smad3/Dy647-FoxH1 peptide binding, europium anti-His | inhibition, % at 25 µM | actives 0.29% (n = 88,000) | AID 630;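 active = compounds that reduce the energy-transfer binding signal between the protein and its labelled peptide by more than half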
Target sequence (P84022 whole entry, looked up): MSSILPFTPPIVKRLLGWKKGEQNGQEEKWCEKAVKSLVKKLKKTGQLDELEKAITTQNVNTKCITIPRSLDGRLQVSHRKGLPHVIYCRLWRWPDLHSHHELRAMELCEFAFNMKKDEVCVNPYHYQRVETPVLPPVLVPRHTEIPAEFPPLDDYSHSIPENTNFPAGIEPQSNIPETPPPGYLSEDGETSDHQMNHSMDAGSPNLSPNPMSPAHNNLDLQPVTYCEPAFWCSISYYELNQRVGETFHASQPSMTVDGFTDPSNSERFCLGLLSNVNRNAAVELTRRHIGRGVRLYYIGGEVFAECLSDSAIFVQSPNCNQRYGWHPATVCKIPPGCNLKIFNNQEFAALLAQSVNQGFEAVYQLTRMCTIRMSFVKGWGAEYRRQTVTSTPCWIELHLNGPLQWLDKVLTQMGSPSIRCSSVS
DAT uptake mod: human DAT dopamine uptake with cocaine, either direction | Q01959 | LLC-PK1 hDAT cells, [14C]-dopamine uptake with cocaine IC80; actives deviate in either direction | B-score at 10 µM | actives 1.3% (n = 110,000) | AID 449768;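 active = Z score or B-score, a plate-position-corrected score, falls beyond the plate's 99.7% confidence bounds, in either direction; inactive = both scores lie inside the 99.7% bounds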
PostGolgi ctrl: yeast control strain growth, post-Golgi counter-screen; efflux-deficient yeast background strain, growth absorbance A615, 16 h; inhibition, % at 10 µM; actives 5% (n = 98,000)
TNAP act DEA: activates human TNAP at intermediate phosphate acceptor concentration; P05186; purified TNAP, CDP-star luminescence, 100 mM DEA, 30 min; stronger effect = higher value; scale: 0 levamisole-inhibited, 1 vehicle-only enzyme; activation factor at 20 µM; 64,000 tested, under 10 active; AID 813;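 active = activation factor of at least 2 at 20 µM, relative to controls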
PostGolgi yeast: growth inhibition of a yeast mutant, post-Golgi transport screen. post-Golgi transport phenotypic cell assay. inhibition, % at 10 µM. actives 0.9% (n = 98,000). AID 739;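 also: yeast cells grown in 1536-well plates; yeast grown about 18 h at 30C before absorbance read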
A number is an active result; i = inactive; nt = not tested or not shown; ! = not active in a repeat. Shown are actives, neighbours in structure and some others; about 8.7% of the full set was active somewhere. Rule as the data show it, unless noted: active = inhibition above about 30%; inactive = the rest.

SMILES	Cav3 T inh	Smad3 inh	DAT uptake mod	PostGolgi ctrl	TNAP act DEA	PostGolgi yeast
CCCCOc1ccc(S(=O)(=O)NC(=O)NCc2ccc(OCCC)cc2)cc1	-3.5	i	i	nt	nt	nt
O=C(Nc1ccc(S(=O)(=O)Nc2ncccn2)cc1)c1ccc(Br)s1	i	nt	i	i	nt	i
Cc1ccc(C(=O)Nc2ccccc2C(N)=O)o1	i	i	i	i	i	i
CCN1N=C(c2ccccc2)Cn2c1nc1ccccc12	i	i	i	30.4	nt	i
COC(=O)C1=C(N)Oc2cc(C)n(CC3CCCO3)c(=O)c2C1c1ccc(Cl)cc1 (configuration not stated)	-3.1	i	i	i	i	i
Cc1ccc(Cl)cc1NC(=O)c1cccc(OC(F)F)c1	i	nt	i	i	nt	i
Cn1c(SCc2cccc3ccccc23)nnc1-c1ccco1	i	i	2.7	i	i	i
CCCCN=c1scc(-c2ccc3c(c2)NC(=O)CO3)n1N=C1CCCC1	i	nt	i	65	nt	i
O=C1CC(c2ccccc2)CN1S(=O)(=O)c1ccccc1 (configuration not stated)	i	i	i	i	i	i
Cc1csc(SCC(=O)NC23CC4CC(CC(C4)C2)C3)n1	i	i	i	i	nt	i
CCCn1nc(NS(C)(=O)=O)c2cc3cccc(C)c3nc21	i	i	i	35.9	i	i
COCCNC(=O)Cn1c(=O)n(CCC(=O)NCCc2ccccc2)c(=O)c2ccccc21	nt	i	nt	nt	i	nt
Cc1noc(C)c1S(=O)(=O)NC1CCN(Cc2ccccc2)CC1	i	i	i	i	i	i
COc1cccc(/C=c2/s/c(=C(\C#N)C(=O)N3CCOCC3)n(-c3ccccc3)c2=O)c1	i	i	i	i	nt	i
Cc1ccc(C2C(C#N)=C(N)Oc3n[nH]c(-c4cccs4)c32)s1 (configuration not stated)	i	i	i	i	i	i
CCn1nnnc1SCC(=O)N(C1CCCCC1)C1CCCCC1	i	i	i	i	i	i
O=c1cc(O)c(-c2ccccc2Cl)c(Cl)[nH]1	i	i	i	i	nt	i
CCn1c(Cc2ccccc2)nnc1SCC(=O)Nc1nc2ccccc2s1	i	i	i	i	i	i
Cc1ccc(Cn2nc(C)c(NC(=O)c3cc(-c4ccco4)on3)c2C)cc1	nt	i	nt	i	i	i
Cc1ccccc1-n1nnnc1SC1CCOC1=O (configuration not stated)	i	i	i	35.1	i	i
CC1CCCCN1CCNC(=O)c1cnn2ccccc12 (configuration not stated)	i	i	i	i	i	i
O=C1C(N2CCOCC2)=C(n2nnc3ccccc32)C(=O)c2ccccc21	i	52	-3.9	i	nt	i
Cc1cc(C)n(-c2nc3c(c(=O)[nH]c(=O)n3C)n2CCc2ccccc2)n1	nt	i	i	56	i	i
C/C(=C\C(=O)c1ccncc1)Nc1ccccc1O	-5.7	i	i	i	i	i
Cc1ccccc1NC(=O)C1CC(=O)N(c2ccccc2F)C1 (configuration not stated)	i	i	i	i	i	i
SMILES	Cav3 T inh	Smad3 inh	DAT uptake mod	PostGolgi ctrl	TNAP act DEA	PostGolgi yeast
CC(NC(=O)Cn1ccsc1=N)C12CC3CC(CC(C3)C1)C2 (configuration not stated)	i	i	-6.3	i	i	i
CCN(CC)c1cccc(OCC(=O)N(C)CCC#N)c1	i	i	i	i	i	i
CC12CC(NC(=O)N1Cc1ccccc1)c1ccccc1O2 (configuration not stated)	-5.4	i	i	i	i	i
CCOc1ccccc1N1CCN(C(=O)c2cccc(-c3ccc(O)cc3)c2)CC1	nt	i	nt	99	i	i
COc1ccc(/C=C2\CCCC(C(=O)C(F)(F)F)=C2O)cc1	i	i	i	i	nt	i
OC(CSc1c(Cl)cccc1Cl)CN1CCN(c2ccccc2F)CC1 (configuration not stated)	i	nt	i	i	nt	i
CCOC(=O)c1sc2cc([N+](=O)[O-])cc(SCC(C)C)c2c1N	i	nt	i	i	nt	i
N=C(N)SCCSC(=N)N	nt	68	nt	nt	nt	nt
S=C(c1ccc(-c2cccc(Cl)c2)o1)N1CCOCC1	i	i	i	i	i	i
CCOC(=O)C(CC)n1cnc2sc3c(c2c1=O)CCC3 (configuration not stated)	i	nt	i	i	i	i
O=C(NC1CCCCC1)c1nc2c(nnn2Cc2ccccc2Cl)c(=O)[nH]1	-5.3	i	i	i	i	i
COc1ccccc1OCc1nc2c3c(-c4ccccc4)c(-c4ccccc4)oc3ncn2n1	nt	i	nt	nt	i	nt
Cc1cc(NC(=O)CCCC(=O)N(CC(=O)NCCc2ccccc2)Cc2ccc(F)cc2)no1	i	i	i	i	i	i
Cc1cc(N2CCN(c3ccccc3)CC2)nc(-c2ccccc2)n1	i	i	i	67.3	i	i
CC(=O)C1=C(C)NC(SCC(=O)c2ccccc2)=C(C#N)C1c1ccco1 (configuration not stated)	i	i	i	i	i	i
CS(=O)(=O)N1CCC(C(=O)NCc2ccncc2)CC1	i	i	i	i	i	i
O=C(COc1ccc(S(=O)(=O)N2CCOCC2)cc1)Nc1ccc(Cl)c(C(F)(F)F)c1	-5.5	i	i	i	i	i
CCC(Oc1ccccc1)C(=O)Nc1nnc(C(F)(F)F)s1 (configuration not stated)	i	i	i	48	i	i
S=C(NCc1ccccc1)NCc1ccccc1	i	nt	i	i	nt	i
COc1ccc2noc3c2c1C(=O)c1ccccc1-3	nt	nt	nt	nt	i	nt
c1ccc(CN(CC2=NCCN2)c2ccccc2)cc1	-2.8!	i	i	nt	i	nt
C=C(C)Cn1c(SCC#N)nc2ccccc2c1=O	nt	i	-2.87	i	i	i
N#CC1=C(Nc2ccc(Br)cc2)CCC1	i	i	i	i	i	i
COc1ccc(OCC(O)CNc2ccc(Br)cc2)cc1 (configuration not stated)	-4.22	i	i	i	i	i
CN(C)C(=O)c1cc(Cl)ccc1Sc1cc(Cl)ccc1Cl	nt	nt	i	56	nt	i
SMILES	Cav3 T inh	Smad3 inh	DAT uptake mod	PostGolgi ctrl	TNAP act DEA	PostGolgi yeast
CN1c2ccccc2C(O)=C(C(=S)Nc2ccc(F)c(Cl)c2)S1(=O)=O	-11	nt	i	i	nt	i
O=C(NCC1(c2ccccc2)CCCC1)C1(c2ccccc2)CCCC1	-6.6	i	i	nt	nt	nt
CCOP(=O)(c1ccccc1)c1nc(-c2ccc(F)cc2)oc1N1CCCCC1 (configuration not stated)	nt	i	i	32.3	i	i
CN(C)C(=O)COc1ccc2cc(-c3ccccc3)c(=O)oc2c1	i	i	i	i	i	i
COc1ccc(NC(=O)c2cccnc2N2CCCCC2)cc1	i	i	i	i	i	i
O=C(Nc1nnc(COc2ccccc2)s1)c1ccco1	i	i	i	i	i	i
CCNc1nc(NC(C)C)nc(Oc2ccc(OCc3ccccc3)nn2)n1	i	i	i	nt	nt	nt

Source: PubChem BioAssay
